Data reported in the supplement of paper PMC12669032.

Test system: Streptococcus salivarius
Assay: growth AUC relative to DMSO control (median of replicates) (fraction); higher = more growth (less inhibition), active = hit call of the paper
Details: 20 µM; 24 h;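 active = AUC reduced over 20% with Padj below 0.05 in at least 2 of 3 replicates; inactive = otherwise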
Method in brief: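 Hourly OD600 readings over 24 h tracked anaerobic gut bacterial monocultures grown at 37 °C in mGAM from OD600 0.05 with 20 µM compound (1% DMSO). After the minimum OD was set to 0, area under the growth curve was normalised to the plate median of solvent-only wells, or to row and column medians on the industrial chemical plate. Values are medians of three biological replicates grown on separate days.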

Growth AUC, inactive:
C=C1C[C@]23C[C@@]1(O)CC[C@H]2[C@@]12C=C[C@H](O)[C@@](C)(C(=O)O1)[C@H]2[C@@H]3C(=O)O 0.904
N#Cc1ccccc1NC(=O)c1snc(Cl)c1Cl 0.991
c1ccc2c(c1)Cc1ccccc1-2 0.985
COc1nc(NC(=O)NS(=O)(=O)c2ccccc2C(F)(F)F)nc(C(F)(F)F)n1 1.02
CCNc1nc(NC(C)CC)nc(OC)n1 (centres undefined) 1.02
CCc1cccc(CC)c1N(COC)C(=O)C(=O)O 1.02
CC1=C(c2ccccc2)C(=O)N(C(C)(C)c2cc(Cl)cc(Cl)c2)CO1 0.979
CC(C)N(C(=O)C(=O)O)c1ccccc1 1.02
CCSC(=O)COc1ccc(Cl)cc1C 0.915
CN(C)C(=O)NC1CCCCCCC1 1.05
CC(C)(C)C(=O)C(Oc1ccc(Cl)cc1)n1ccnc1 (centres undefined) 0.963
CCCN(CCOc1c(Cl)cc(Cl)cc1Cl)C(=O)NC=O 0.993
CC(C)c1nn(C(=O)NC(C)(C)C)c(=O)n1N 1.01
CCN(CC)C(=O)c1cccc(C)c1 0.96
COc1nc(N)nc(C(F)(F)F)n1 1
CC1(C)C(=O)Oc2ccc(OS(C)(=O)=O)cc21 1.02
NC(=O)Cc1cccc2ccccc12 1.05
O=C1NCC[n+]2ccccc21.[Br-] 0.987
CCOC(=O)C(C)N(C(=O)c1ccccc1)c1ccc(Cl)c(Cl)c1 (centres undefined) 0.947
CCCC(C)(C)C(=O)Nc1ccc(Cl)cc1 0.963
CCCCOC(=O)COc1ccc(Cl)cc1Cl 1.01
CCCOC(=O)c1ccc(C(=O)OCCC)nc1 0.996
CCc1cccc(C)c1N(C(=O)C(=O)O)[C@@H](C)C(=O)O 0.943
Clc1ccc(C(c2ccccc2Cl)C(Cl)Cl)cc1 (centres undefined) 0.966
CCOc1ccc(NC(=O)OC(C)C)cc1OCC 0.975
CCc1cccc(C)c1NC(=O)C(=O)O 0.994
O=C(O)COc1cccc(Cl)c1Cl 0.973
COc1nc(N)nc(NC(C)(C)C)n1 1.03
N#Cc1ccc(CC(=NNC(=O)Nc2ccc(OC(F)(F)F)cc2)c2cccc(C(F)(F)F)c2)cc1 (mixture of isomers) 1.02
CCOC(=O)C1=NOC(c2ccccc2)(c2ccccc2)C1 0.959
CCc1cccc(CC)c1N(COC)C(=O)CS(=O)(=O)[O-].[Na+] 0.964
N#Cc1c(N)nc(NC2CC2)nc1N 1
CN(C)C(N)=O 1.02
O=C(O)Cc1cccc2ccccc12 0.99
CCNc1nc(Cl)nc(N(CC)CC)n1 1.02
c1ccc2c(c1)-c1cccc3c1c-2cc1ccccc13 1.03
C=CCc1ccc(OC)c(OC)c1 1.02
COC(=O)c1ccc(C(=O)OC)cc1 0.951
O=c1cc(Cl)[nH]nc1-c1ccccc1 1.03
